# Compound activity from PubChem BioAssay.
# ClpP mod: qHTS Assay for Activators of ClpP; ATP-dependent Clp protease proteolytic subunit (Bacillus subtilis (strain 168)), P80244; purified B. subtilis ClpP, FRET peptide cleavage, 20 min; Potency, µM (doses to about 57.5 µM), without a hit: at the highest dose activity change, negative = active; hit rate 1.9% among 340,000; active = well fitted falling curve with a large enough effect; inconclusive = small, poorly fitted or top-dose-only effect; inactive = no such curve, though single readings can be large or run the other way; also: the source files actives as falling curves though it sought activators and does not explain the sign; nearly all actives have a fitted effect of over 65% in size
# Target sequence (P80244 whole entry, looked up): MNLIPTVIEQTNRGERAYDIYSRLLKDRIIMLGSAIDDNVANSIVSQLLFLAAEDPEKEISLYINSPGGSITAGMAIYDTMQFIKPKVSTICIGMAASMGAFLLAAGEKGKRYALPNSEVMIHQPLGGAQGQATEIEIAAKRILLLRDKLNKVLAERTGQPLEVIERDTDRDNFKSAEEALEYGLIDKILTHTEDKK
#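 ClpP 10 microg/mL final, pH 8 Tris/KCl buffer with BSA, glycerol, Tween-20; compound pinned in; FRET-FV substrate; RT 20 min; Ex320/Em430; ΔFRET vs ADEP 5.8 microM, DMSO, no enzyme.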
# GLP-1R agonist: qHTS of GLP-1 Receptor Agonists | AID 624172, 2012 | Glucagon-like peptide 1 receptor (Homo sapiens), P43220 | HEK293 GLP-1R CRE-luciferase, luminescence, 4-6 h; cells express a hypersensitive GLP-1R form | hit rate 0.007% among 380,000 | Potency, µM (titrated, usually from 45.6 µM), inactives show top-dose activation, most hits filed as activators; also: % of control where 0% means no effect
# Target sequence (P43220 whole entry, looked up): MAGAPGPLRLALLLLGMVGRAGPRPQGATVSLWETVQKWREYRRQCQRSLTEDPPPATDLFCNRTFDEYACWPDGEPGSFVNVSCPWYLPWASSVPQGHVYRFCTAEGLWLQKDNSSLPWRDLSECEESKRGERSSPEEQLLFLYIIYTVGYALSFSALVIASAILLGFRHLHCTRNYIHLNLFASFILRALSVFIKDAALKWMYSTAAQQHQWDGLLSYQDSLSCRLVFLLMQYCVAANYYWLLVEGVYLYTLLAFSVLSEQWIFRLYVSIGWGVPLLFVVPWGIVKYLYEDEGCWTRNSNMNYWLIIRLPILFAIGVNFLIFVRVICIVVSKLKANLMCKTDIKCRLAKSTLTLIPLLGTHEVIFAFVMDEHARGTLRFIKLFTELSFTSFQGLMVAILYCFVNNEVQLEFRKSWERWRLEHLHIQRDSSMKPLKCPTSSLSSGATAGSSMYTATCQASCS
# HEK293 tox: qHTS of GLP-1 Receptor Inverse Agonists: Cytotox Screen; hit rate 0.13% among 410,000; AID 624418, 2012; HEK293 cAMP-luciferase reporter cells, luminescence, 24 h; Potency, µM (series often up to 38.3 µM), without a hit: top-dose activity change, negative = inhibition, actives largely listed as inhibitors;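 also: loss of luciferase light is scored as toxicity; % is scaled to controls: 0 for no effect and ±100 for the full control effect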
#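 MLSMR compounds, 24 hr on cells at 37 deg C/5% CO2; luminescence after luciferase reagent (12 min RT). Inhibition counted as the undesired cytotoxic outcome.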
# GLP1R inv ag: qHTS of GLP-1 Receptor Inverse Agonists (Inhibition Mode) | HEK293 GLP-1R CRE-luciferase, luminescence, 24 h; GLP-1R form is constitutively active | Potency, µM (series often up to 38.3 µM), for inactives: at the highest dose activity change, negative = inhibition, actives largely listed as inhibitors | hit rate 1.6% among 410,000; also: % is scaled to controls: 0 for no effect and ±100 for the full control effect; nearly all actives have a fitted effect of over 55% in size
#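 qHTS in 1536-well format: reporter HEK293 cells expressing constitutive GLP-1R activity in DMEM + 10% Nu serum, 24 hr with compounds at 37 deg C, luminescence read after 12 min with detection reagent.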
# * = called active by the depositor; i = inactive; ? = inconclusive; / = no result shown; [ ] = remark or other dose. A selection: hits, their analogues and other compounds. The true share with any hit is near 3.2%. Unless noted, calls follow the shape of the dose curve; as a rule, active = well fitted curve in the direction sought with a large enough effect; inconclusive = small, poorly fitted or top-dose-only effect, or another doubt; inactive = no such curve, though single readings can be large; an effect the other way counts as inactive or inconclusive. Potency is read from the fitted curve at half-maximal effect.
SMILES,ClpP mod,GLP-1R agonist,HEK293 tox,GLP1R inv ag
C=C(CN(C)C)C(=O)c1ccc(C)cc1C,-1.1%,-13.3%,10µM*,?
Cc1ccc2cc3cc(C(=O)N4CCC5(CC4)OCCO5)oc3nc2c1,14.1µM*,-3.5%,-0.1%,-1.5%
CC/C(=C\C=C\[C@@H]1C=C[C@@H]2CCC[C@H]2[C@@H]1C(=O)c1ccc[nH]1)[C@@H]1O[C@@H]([C@@H](C)C(=O)O)CC[C@@H]1C,1.0%,-17.2%,?,2.51µM*
CC12CCC(=O)C=C1CCC1C2CCC2(C)C(O)CCC12 (centres undefined),-1.5%,5.4%,5.3%,20.9%
CC1CCC(C(C)C)C(OC(=O)COC(=O)c2ccccc2N)C1 (centres undefined),28.2µM*,-13.5%,1.4%,?
O=C(Nc1ccc(Cl)c(Cl)c1)Nc1ccc(Br)cc1F,-9.1%,-20.8%,?,?
CCc1ccc(/C=C2\SC(=S)N(CCCC(=O)N(CCO)c3ccccc3)C2=O)cc1,-0.8%,-5.4%,?,10µM*
NC(=S)NN=C(c1ccc(Br)cc1)C1CC1,-2.3%,-9.0%,2.51µM*,3.98µM*
O=C(Cn1c(SCC(=O)Nc2ccc(F)cc2)nc2ccccc21)NCc1ccc(Cl)cc1,2.3%,/,?,?
Cn1cc(SCC(=O)Nc2nc3ccccc3s2)c2ccccc21,2.8%,-13.9%,?,10µM*
COc1ccc2c3c1OC1C(O)C=CC4[C@@H](C2)NCC[C@]314 (some centres undefined),/,-3.0%[96 µM],/,/
COc1ccc(OC)c(C(Nc2ccccc2)P(=O)(OC(C)C)OC(C)C)c1 (centres undefined),-0.3%,-4.0%,-23.5%,?
Cc1ccccc1NC(=S)N1CCN(c2ccccc2C)CC1,/,-3.2%,?,-21.9%
CCOc1ccc(CCNC(=O)c2cc3c(-c4ccc(OC)c(OC)c4)nn(C)c3s2)cc1OCC,4.2%,/,-24.5%,?
Cc1ccccc1NC(=O)C(=Cc1ccc(C(=O)O)cc1)C(=O)Nc1ccccc1C,/,-1.9%,?,6.31µM*
COc1cccc(NC(=O)C2CCN(S(=O)(=O)c3cc(-c4noc(C)n4)ccc3C)CC2)c1,-2.6%,/,-7.0%,?
CCN(CC(=O)Nc1ccccc1C(F)(F)F)C(=O)CCSc1ccc(F)cc1,12.6µM*,16.9%,-1.8%,?
O=C1/C(=C/c2ccc(F)cc2)Oc2cc(OC(=O)N3CCOCC3)ccc21,17.8µM*,1.3%,4.8%,1.7%
COc1ccc(Cl)cc1NC(=O)C1CCN(c2nnc(C)c3c(C)n(-c4ccccc4)nc23)CC1,28.2µM*,/,-7.1%,6.3%
CC(C)COP(=O)(OCC(C)C)C(Nc1ccccc1)c1ccccc1 (centres undefined),/,4.9%,?,11.2µM*
CC1CCC(C(C)C)C(OP(N)(=O)c2ccccc2)C1 (centres undefined),2.0%,0.4%,8.5%,?
Cc1ccc(N=c2oc3cc(O)ccc3cc2C(N)=O)cc1,25.1µM*,-24.5%,i,?
Cc1[nH]c2ccccc2c1C(O)CN1CCN(c2cccc(C(F)(F)F)c2)CC1 (centres undefined),-3.0%,-1.0%,?,?
C[C@]12CC[C@H]3[C@@H](CC[C@]4(O)C[C@@H](O)CC[C@]34C=O)[C@@]1(O)CC[C@@H]2C1=CC(=O)OC1,-1.5%,-9.8%,?,1µM*
C[C@@H]1CN([C@@H](C)CO)C(=O)c2c(c3ccccc3n2C)-c2ccccc2CO[C@H]1CN(C)S(=O)(=O)c1ccc(C#N)cc1,-17.1%,-0.5%,-18.0%,?
SMILES,ClpP mod,GLP-1R agonist,HEK293 tox,GLP1R inv ag
O=C(Nc1ccc(Cl)c(C(F)(F)F)c1)NC1CC2CCCC(C1)N2C1CC1 (centres undefined),-0.7%,-9.5%,?,3.16µM*
CC(C)Nc1nc(NCCOc2ccccc2Cl)c2sc(-c3ccccc3)cc2n1,25.1µM*,-7.6%,?,?
CC1CCN(CCc2nc3cc(NC(=O)COc4ccc([N+](=O)[O-])cc4)ccc3n2C)CC1,-0.6%,5.8%,?,-18.7%
CCN(CC)C(=O)c1ccc(NC(=O)CCCSc2ccccc2)cc1,/,3.0%,-10.5%,?
CC(C(=O)c1cn(C)c2ccccc12)c1ccccc1 (centres undefined),-0.8%,3.5%,5.2%,?
Cc1c(CCNS(=O)(=O)c2ccccc2)sc2nc(-c3ccc(Cl)cc3)nn12,-6.5%,/,-11.9%,?
Nc1c(C(=O)OCc2ccccc2)c2nc3ccccc3nc2n1Cc1cccs1,28.2µM*,-10.0%,-18.3%,0.0%
Cc1ccccc1NC(=O)CCl,-0.5%,1.1%,-11.0%,6.9%
CC(C)=CCC/C(C)=C/CNC(=O)C[C@H]1C[C@H](C(=O)N2CCOCC2)[C@@]2(C)c3[nH]c4cc(-c5ccco5)ccc4c3CCN2C1=O,5.3%,0.0%,?,?
O=C(CCCN1C(=O)/C(=C\c2ccccc2)SC1=S)N1CCOCC1,-1.1%,-11.3%,?,?
COc1ccc([C@H]2C[C@@H](O)[C@H](n3cc(COC(=O)c4ccccc4)nn3)CN2CC2CCCCC2)cc1,-6.1%,-0.7%,-28.6%,11.2µM*
CC(C)c1ccc(Oc2cccc3c2S(=O)(=O)N(C2CCCC2)CC(COCc2ccccc2)O3)cc1 (centres undefined),-3.7%,6.3%,-0.7%,5.62µM*
N#CC(C#N)=C1C=CC=CN1/C(=C\c1ccco1)C(=O)c1ccc(Cl)cc1,-1.7%,-30.0%,67.4%,5.62µM*
CCOc1cc(-c2nc3c(C)cccn3c2NCC2CCCO2)ccc1O (centres undefined),14.1µM*,0.3%,-8.4%,0.1%
CCOC(=O)c1ccc(N2C(=O)c3[nH]nc(-c4ccccc4)c3C2c2ccc(CC)cc2)cc1 (centres undefined),-15.9%,-5.5%,?,11.2µM*
Cc1cccc(-n2c(/C=C/c3c(C)[nH]c4ccccc34)nc3ccccc3c2=O)c1,-1.2%,/,0.7%,18.0%
Cc1ccc(/C(CSc2nccn2-c2ncc(C(F)(F)F)cc2Cl)=N\O)cc1,0.7%,5.0%,3.9%,3.55µM*
C[C@H](N)Cc1ccccc1,/,-1.4%,/,/
O=C(C1CCC(CNc2nc(=S)[nH]c3ccccc23)CC1)N1CCN(c2ccc(F)cc2)CC1 (centres undefined),/,5.6%,?,?
CC(C)COP(=O)(c1ccc(N(C)C)cc1)C(Nc1ccccc1)c1ccccc1 (centres undefined),3.2%,-2.3%,-19.5%,?
Oc1cc[c]([Hg][Cl])cc1,/,-7.2%,/,/
Cc1ccc(C)c(CN2CCC(CNC(=O)Nc3ccc(Br)cc3F)CC2)c1,-0.7%,10.3%,?,7.08µM*
N#CC1c2ccccc2-n2nncc2CN1Cc1cc(Cl)cc(Cl)c1 (centres undefined),-0.6%,-13.0%,?,1.26µM*
